Some test systems named below: NCI-H23 lung; NCI-H226 lung; NCI-H322M lung; HOP-62 NSCLC; NCI-H460 lung; HOP-92 NSCLC; NCI-H522 lung; A549/ATCC NSCLC; 786-0 renal; COLO 205 colon.
Holding throughout (experiment): NCI-60 one-dose screen, 48 h (100 = growth as untreated, 0 = no growth, -100 = all killed)
Holding throughout (details): 10 µM unless noted

Molecules are shown by their SMILES. Compounds without any hit were thinned out: in the full panel of roughly 83,000, 20% have a hit.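 Assay: single dose, 48 h. Readout: percent growth (0 = no net growth; negative = cell death). Active: <10.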 Unmarked numbers belong to inactive results. Calls of active or inactive are those of the source.

For `NC(Cc1ccc(O)cc1)C(=O)N/N=C/c1ccccc1O` (centres undefined), the growth in the assay with NCI-H23 lung was 99.9%; with NCI-H226 lung, 103%; with NCI-H322M lung, 94%; in the assay with HOP-62 NSCLC, 105%; in the assay with NCI-H460 lung, 108%; in the assay on HOP-92 NSCLC, 56.6%. Moreover, the growth with NCI-H522 lung is 96.6%; in the assay with A549/ATCC NSCLC it was 97.5%; in the assay with 786-0 renal, 104%; in the assay with COLO 205 colon, 123%.

`COc1cccc(-c2nn(-c3ccccc3)cc2-c2ccnc(NCCCNS(=O)(=O)c3cccc(F)c3)c2)c1`: the growth in the assay with NCI-H23 lung is 30.2%; in the assay with NCI-H226 lung, 21.7%; in the assay with NCI-H322M lung it was 53.9%; in the assay on HOP-62 NSCLC, 54.1%; in the assay on NCI-H460 lung, 24.5%; with HOP-92 NSCLC, 6.39% (active). For the same compound, the growth is 9.36% (active) in the assay on NCI-H522 lung, 27.4% in the assay on A549/ATCC NSCLC, 31.6% with 786-0 renal and 11.9% in the assay on COLO 205 colon.

In the case of `Cc1oc(-c2ccccc2Cl)cc1C(=O)Nc1ccc(S(N)(=O)=O)cc1`, the growth with NCI-H23 lung was 96.4%; in the assay on NCI-H226 lung it was 96.1%; with NCI-H322M lung, 102%; in the assay with HOP-62 NSCLC it was 105%; in the assay on NCI-H460 lung, 107%; in the assay with HOP-92 NSCLC it was 107%. The growth with NCI-H522 lung was 97.3%; in the assay on A549/ATCC NSCLC, 105%; in the assay on 786-0 renal, 103%; in the assay with COLO 205 colon, 116%.

Regarding `O=c1[nH]ncc(Br)c1Br`, the growth with NCI-H23 lung is -57% (active); with NCI-H226 lung, 112%; with NCI-H322M lung, 94.7%; in the assay with HOP-62 NSCLC it was 90.2%; with NCI-H460 lung, 65.9%; with HOP-92 NSCLC it was 62.3%. Moreover, the growth was -41.3% (active) in the assay with NCI-H522 lung, 69.3% in the assay on A549/ATCC NSCLC, 71.6% in the assay with 786-0 renal and 22.4% in the assay on COLO 205 colon.

`N=C(N)c1ccc(S(N)(=O)=O)cc1`: the growth in the assay on NCI-H23 lung is 93.6%; in the assay on NCI-H226 lung, 101%; in the assay with NCI-H322M lung it was 96.2%; in the assay with HOP-62 NSCLC, 87.1%; with NCI-H460 lung, 113%; in the assay on HOP-92 NSCLC, 93.6%. Also, the growth in the assay with NCI-H522 lung is 91.8%; in the assay on A549/ATCC NSCLC, 91.9%; in the assay on 786-0 renal, 90.8%; in the assay on COLO 205 colon, 122%.

As for `O=S(=O)(NCCNc1cc(-c2cn(-c3ccccc3)nc2-c2cccc(O)c2)ccn1)c1cccc(F)c1`, the growth in the assay with NCI-H23 lung is 45.8%; with NCI-H226 lung it was 55.3%; with NCI-H322M lung, 56.2%; in the assay with HOP-62 NSCLC, 56.7%; in the assay on NCI-H460 lung, 33.1%; in the assay with HOP-92 NSCLC, 51.1%. The growth was 26.7% in the assay with NCI-H522 lung, 42.4% in the assay on A549/ATCC NSCLC, 16.8% with 786-0 renal and -4.68% (active) with COLO 205 colon.

On to `COc1cc2c(cc1-c1c(C)noc1C)ncc1nc(C3CCC(F)(F)CC3)n([C@@H](C)COC(F)F)c12`, for which the growth in the assay with NCI-H23 lung was 60.2%; in the assay with NCI-H226 lung it was 55%; with NCI-H322M lung it was 40.6%; in the assay with HOP-62 NSCLC, 31.7%; with NCI-H460 lung it was 55.3%; in the assay with HOP-92 NSCLC, 35.1%. Besides, the growth in the assay on NCI-H522 lung was 31.5%; in the assay on A549/ATCC NSCLC it was 37.5%; in the assay with 786-0 renal, 43.5%; in the assay with COLO 205 colon, 23.5%.

On to `COc1cnc2c(c1)C(=O)c1c-2n(CCCN2CCN(CCO)CC2)c(=O)c2cc([N+](=O)[O-])ccc12`, for which the growth in the assay on NCI-H23 lung is -40.2% (active); in the assay with NCI-H226 lung, 64%; with NCI-H322M lung, -20.4% (active); with HOP-62 NSCLC, 39.8%; with NCI-H460 lung, -75.7% (active); in the assay on HOP-92 NSCLC, 76.9%. The growth with NCI-H522 lung was 38.3%; in the assay with A549/ATCC NSCLC it was -88.9% (active); with 786-0 renal, -85.4% (active); in the assay with COLO 205 colon it was 62%.

For `CC(=O)NC1=C(C#N)C(c2ccccc2Cl)c2c(ccc3ccccc23)O1` (centres undefined), the growth in the assay on NCI-H23 lung was 76.2%; in the assay on NCI-H226 lung, 83.5%; with NCI-H322M lung it was 86.8%; in the assay with HOP-62 NSCLC, 59.2%; in the assay on NCI-H460 lung it was 39.1%; in the assay with HOP-92 NSCLC, 72.5%. Besides, the growth in the assay on NCI-H522 lung is 39.2%; with A549/ATCC NSCLC it was 67.1%; in the assay on 786-0 renal, 82.7%; in the assay on COLO 205 colon it was 79.5%.

On to `CC/C=C\C[C@H]1CC=C2C(=O)C=C[C@@H]2CC=CCCCC(=O)O[C@@H](CCCCC)CC=C2C(=O)C=C[C@@H]2CC=CCCCC(=O)O[C@@H](CCCCC)CC=C2C(=O)C=C[C@@H]2CC=CCCCC(=O)O[C@@H](CCCCC)CC=C2C(=O)C=C[C@@H]2CC=CCCCC(=O)O1`, for which the growth in the assay on NCI-H23 lung was 4.69% [7.9 µM] (active); in the assay with NCI-H226 lung, 74.6% [7.9 µM]; in the assay with NCI-H322M lung, 85.7% [7.9 µM]; in the assay with HOP-62 NSCLC, 8.97% [7.9 µM] (active); in the assay with NCI-H460 lung it was 30.4% [7.9 µM]; in the assay on HOP-92 NSCLC, 7.82% [7.9 µM] (active). Also, the growth is 39% [7.9 µM] in the assay on A549/ATCC NSCLC, 23% [7.9 µM] in the assay with 786-0 renal and -26.7% [7.9 µM] (active) in the assay with COLO 205 colon.

On to `COc1cc(/C=N/NC(=S)NNC(=S)NC2CCCCC2)cc(OC)c1OC`, for which the growth with NCI-H23 lung was 97.4%; with NCI-H226 lung, 91.2%; in the assay on NCI-H322M lung it was 93.7%; with HOP-62 NSCLC, 94.8%; in the assay on NCI-H460 lung, 97.1%; with HOP-92 NSCLC, 91.2%. The growth was 89.3% in the assay on NCI-H522 lung, 100% in the assay on A549/ATCC NSCLC, 102% with 786-0 renal and 102% in the assay with COLO 205 colon.

The values above are taken from PubChem BioAssay (NCI).
